Most compounds without a hit are left out; they make up all but 9.9% or so of the library.
IL-1B inflam inh: blocks inflammasome-driven IL-1 beta release; activity change, % at 57.5 µM; THP-1 LPS/ATP IL-1B secretion, AlphaLISA, 16 h; hits give low values; 360,000 compounds, 4.7% hits; in the data active = activity change below about -50%; inconclusive = mostly about -30% to -49%; note: % is set by controls: 0 for no effect and ±100 for the full control effect
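Secreted IL-1B measured by AlphaLISA bead assay after 16 h compound exposure of THP-1 cells; compounds (final up to 57.5 uM) added 1 h before LPS (250 ng/mL) and ATP (1.25 mM) stimulation; lower signal means less secretion.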
KB-3-1 cytotox: kills parental KB-3-1 adenocarcinoma cells; KB-3-1 viability, CellTiter-Glo ATP luminescence, 72 h; 400,000 compounds, 1.4% hits; Potency, µM (series often up to 46.1 µM), usual class: cytotoxic; note: potency is the fitted concentration of half-maximal effect; % is set by controls: 0 for no effect and ±100 for the full control effect; nearly all actives have a fitted effect of over 60% in size
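Luminescent ATP read-out (CellTiter-Glo) measures survival of drug-naive KB-3-1 cells after 72 h compound exposure at 37 °C. Titration series was screened from lowest to highest concentration, with DMSO vehicle plates as background controls.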
MCF10A rerep: inducers of DNA re-replication in MCF 10A breast cells; 350,000 compounds, 2.9% hits; Potency, µM (top dose mostly 46.1 µM), inactives show top-dose activity, positive = re-replication, actives largely listed as activators; MCF 10A DNA re-replication, Hoechst nuclear intensity, 48 h; note: potency is the fitted concentration of half-maximal effect; % of control where 0% means no effect; nearly all actives have a fitted effect of over 50% in size
KB-V1 MDR tox: kills drug-selected multidrug resistant KB-V1 cells; KB-V1 MDR cells viability, CellTiter-Glo, 72 h; Potency, µM (titrated, usually from 46.1 µM), most hits filed as cytotoxic; 400,000 compounds, 3.4% hits; AID 1347076; note: potency is the fitted concentration of half-maximal effect; % is set by controls: 0 for no effect and ±100 for the full control effect; nearly all actives have a fitted effect of over 60% in size
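KB-V1 cells (P-gp-expressing MDR subline of KB-3-1) in phenol-red-free DMEM with 10% FBS were exposed to library compounds over a concentration series for 72 h at 37 degrees C. Viability read by CellTiter-Glo luminescence; concentration-effect curves fitted after normalization.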
SW480 rerep: inducers of DNA re-replication in SW480 colon cancer cells. SW480 DNA re-replication, Hoechst DNA content imaging, 48 h. Potency, µM (doses to about 46.1 µM), inactives show at the highest dose re-replication activation, usual class: activators. 340,000 compounds, 1.8% hits; note: potency is the fitted concentration of half-maximal effect; % of control where 0% means no effect; nearly all actives have a fitted effect of over 55% in size
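Per well, 250 cells were exposed to pinned compound for 48 hr. Nuclear DNA was visualised with Hoechst (40 min, 37 C) and total object intensity recorded by fluorescence scanning.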
Starred values were filed as active, the others as inactive; i = inactive; ? = inconclusive; . = not tested or not shown. Unless noted, calls come from the whole dose curve; as a rule, active = well fitted curve in the direction sought with a large enough effect; inconclusive = small, poorly fitted or top-dose-only effect, or another doubt; inactive = no such curve, though single readings can be large; an effect the other way counts as inactive or inconclusive.

SMILES	IL-1B inflam inh	KB-3-1 cytotox	MCF10A rerep	KB-V1 MDR tox	SW480 rerep
CCC(C)Nc1ccc(NC(C)CC)cc1 (stereo unspecified)	?	?	2.6µM*	?	30%
Cc1ccc(C(=O)COC(=O)c2cccc(NC(=O)c3ccc([N+](=O)[O-])cc3[N+](=O)[O-])c2)cc1	?	?	?	18µM*	26%
CN(C(=O)CN1C(=O)NC(C)(c2cccc(Br)c2)C1=O)C1CCCCC1 (stereo unspecified)	-89*	i	10%	23µM*	4%
CCCNCc1cc(Br)ccc1OCC(=O)NCCc1ccccc1	-52*	?	?	?	13%
Cc1c2ccccc2nc2c(F)c(N(C)C)c(F)c(F)c12	17	i	?	?	19%
CN(Cc1ccccc1)Cc1nc2c(c(=O)n(C)c(=O)n2C)n1Cc1ccc(F)cc1	40	i	10%	9.2µM*	4%
COc1cc(C(=O)N2CCN(c3cc(Cl)ccc3Cl)CC2)cc(OC)c1OC	66	0.33µM*	?	?	1.2µM*
COCCNC(=O)c1cccc(OC2CCN(C(C)COc3ccccc3)CC2)c1 (stereo unspecified)	0	i	1.8µM*	i	-34%
Cc1nn(CC(=O)N2CCN(c3ccccc3)CC2)c(=O)c2cc3cc(F)ccc3n12	.	i	.	?	.
O=C(N/N=C/c1cc(Cl)ccc1O)c1ccncc1	217	?	?	?	0.65µM*
CCOc1ccccc1C(=O)Nc1ccc(S(=O)(=O)Nc2onc(C)c2C)cc1	.	i	.	i	.
COc1cc2c(cc1OC)C(C)N(C(=O)CCc1c[nH]c3ccccc13)CC2 (stereo unspecified)	21	?	?	?	?
COc1cc([N+](=O)[O-])cc(/C=N/NC(=O)CSc2ccccn2)c1O	26	?	?	?	?
O=C(Nc1ccnn1C1CCN(CCCc2ccccc2)CC1)c1cccc(F)c1	0	i	2%	?	-5%
O=C(c1cn(-c2ccccc2)nc1-c1ccc(Br)cc1)N1CCOCC1	24	i	5%	?	23µM*
COc1ccc(-n2nc(C(=O)NCC(=O)NCc3ccc(F)cc3)c3ccccc3c2=O)cc1	-8	i	7%	i	-1%
Cc1ccccc1Oc1nc2c(C)cccn2c(=O)c1/C=C(\C#N)C(=O)Nc1c(C)n(C)n(-c2ccccc2)c1=O	?	i	21µM*	?	?
CCOC(=O)/C(C#N)=C/Nc1ccccc1OC(F)(F)F	7	i	1%	i	-10%
COCCNC(=O)C(C)OC(=O)C1=Cc2ccccc2OC1 (stereo unspecified)	-4	i	1%	i	-2%
CCc1ccc(C(=O)Nc2ccc(OC)c(S(=O)(=O)N3CCOCC3)c2)cc1	-18	i	16%	9.2µM*	-1%
CC1(C)CC(NC(=O)c2ccccn2)CC(C)(C)N1O	-8	i	-30%	i	-49%
CCN1CCN(c2nc3c(c(=O)[nH]c(=O)n3C)n2CCSc2nc3ccccc3s2)CC1	-23	i	-5%	i	-2%
Cc1ccc(NC(=O)Cn2c(-c3ccc4c(c3)OCO4)cn(-c3ccccc3)c2=O)cc1	.	i	.	i	.
CC(Oc1cccc(Cl)c1)C(=O)N(C)CC(=O)Nc1ccc(N2CCOCC2)cc1 (stereo unspecified)	16	i	16%	i	-3%
Cc1ccc(NC(=O)CCCNC(=O)c2ccc(Cl)cc2)nc1	56	i	-1%	i	-4%
SMILES	IL-1B inflam inh	KB-3-1 cytotox	MCF10A rerep	KB-V1 MDR tox	SW480 rerep
CCNc1nc(N)c(C(=C(C#N)C#N)c2ccccc2)s1	-75*	i	20µM*	i	?
O=C(NCCc1ccc(Cl)cc1)c1cc(S(=O)(=O)N2CCCCC2)c[nH]1	10	?	1%	i	2%
Cc1ccc(OCCNC(=O)c2ccccc2SCC(=O)N2CCCC2)cc1	6	i	3%	?	1%
O=C(CN1CCN(c2ccccc2O)CC1)NC(c1ccccc1)c1ccccc1	-4	i	-9%	4.1µM*	-9%
CCc1cc2cc(C)cc(C)c2[nH]c1=S	-12	i	7%	i	-6%
Cc1nn(-c2ccccc2)c(Cl)c1/C=C1\SC(=S)NC1=O	15	i	10µM*	i	21µM*
Nc1c(C(=O)NCc2ccc3c(c2)OCO3)c2nc3ccccc3nc2n1CCCN1CCOCC1	-98*	i	0%	i	?
Cc1c(NC(=O)C(C)(C)Oc2ccc(Cl)cc2)cccc1-c1nc2ccccc2o1	.	i	.	i	.
CCC(C)NC(=O)Cn1c(=O)n(-c2ccc(Cl)c(Cl)c2)c(=O)c2c(C)c(C(=O)N(CC)CC)sc21 (stereo unspecified)	.	i	.	i	.
O=C1c2ccc(-c3nc4ccccc4o3)cc2C(=O)N1Cc1cccnc1	15	i	9.2µM*	i	?
COc1ccc(N(CC(=O)Nc2ccccc2Cl)S(=O)(=O)c2ccc(C)cc2)cc1OC	?	i	?	i	3.3µM*
CCOCCCn1c(=N)c(C(=O)NC2CCCC2)cc2c(=O)n3cc(C)ccc3nc21	.	i	.	i	.
Cc1ccc(C)c(NC(=S)c2ccccn2)c1	-101*	i	?	i	?
CCN(Cc1ccccc1)S(=O)(=O)c1ccc(C(=O)N(CCCN(C)C)c2nc3cc4c(cc3s2)OCO4)cc1	-73*	i	7%	?	?
CC(/C=N/NC(=O)c1cccnc1)=C\c1ccccc1	-3	i	-4%	i	-13%
COc1ccc(C(=O)COC(=O)CNS(=O)(=O)c2ccc(C)cc2)cc1	13	i	0%	i	-3%
COc1cccc(NC(=O)Nc2ccccc2Br)c1	-26	i	1%	i	5%
CC(N)c1csc(Nc2ccc(C(=O)c3ccccc3)cc2)n1 (stereo unspecified)	-52*	i	.	i	.
C=CCn1c(SCC(=O)NCc2ccco2)nc2ccccc2c1=O	32	i	1%	i	-102%
CCc1nc2ccc(C(=O)N3CCN(c4ccccc4)CC3)cn2c1N(CCC(C)C)CCN(C)C	-24	i	.	?	.
CS(=O)(=O)N(CC(=O)Nc1cccc([N+](=O)[O-])c1)c1ccccc1	-10	i	-4%	i	-4%
CCS(=O)(=O)c1ccc(O)c(NC(=O)Nc2ccccc2)c1	12	i	-7%	i	1%
COc1cc2c(NC3CCN(C(C)C)CC3)nc(N3CCCN(C)CC3)nc2cc1OCCCN(C)C	.	2.3µM*	.	i	.

Assay outcomes from PubChem BioAssay.
